T cruzi growth-1: T. cruzi proliferation inhibition | T. cruzi beta-gal in NIH3T3, GalScreen luminescence, 90 h | AID 624255 | inhibition, % at 8.34 µM | 77,000 tested, 5.9% active;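 active = mean inhibition above about 93%, with at least 55% of replicates each passing it, limit read from the data, passing the limit was not always enough; inconclusive = only one of those two conditions holds; inactive = neither condition holds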
C diff growth: blocks growth of Clostridium difficile. Clostridium difficile clinical isolate growth, OD600, 24 h; active compounds read low. growth activity, negative = inhibition, % at 16 µg/mL (by protocol). 86,000 tested, 0.25% active;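 active = mean growth activity at or below -80% and every replicate also at or below -80%; inconclusive = mean at or below -80% but some replicate above -80%; inactive = mean growth activity above -80%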
Pf Dd2 growth: blocks growth of Plasmodium falciparum Dd2 parasites. P. falciparum Dd2 growth, SYBR Green, 72 h; active compounds read low. activity change, % at 10 µM. 94,000 tested, 2.3% active; in the data active = activity change below about -80%; inconclusive = no clear call, values can overlap the other calls
T cruzi growth-2: blocks T. cruzi growth in NIH3T3 host cells | shares compounds with T cruzi growth-1 | AID 651739 | 5,600 tested, 72% active | T. cruzi beta-gal in NIH3T3, GalScreen luminescence, 90 h | inhibition, % at 8.35 µM;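 active = mean replicate inhibition above about 95% and at least 55% of replicates individually reaching it, limit read from the data; inconclusive = only one of the two criteria is met; inactive = neither criterion is met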
T cruzi growth-3: Trypanosoma cruzi proliferation inhibition. shares compounds with T cruzi growth-1. T. cruzi beta-gal in NIH3T3, GalScreen luminescence, 90 h. inhibition, % at 2.09 µM. 5,600 tested, 21% active. AID 651740;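 active = mean inhibition above about 95%, with at least 55% of replicates also reaching it, limit read from the data; inconclusive = meets just one of the two conditions; inactive = meets neither condition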
NIH3T3 tox: cytotoxicity in mouse NIH/3T3 fibroblasts; shares compounds with T cruzi growth-1; NIH/3T3 viability, CellTiter-Glo ATP luminescence, 90 h; cytotoxicity (signal decrease), % at 8.35 µM; 5,600 tested, 14% active;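 active = mean signal decrease across replicates above about 35% based on untreated-well scatter, with enough replicates individually passing, limit read from the data; inconclusive = no rule stated though some were filed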
NIH3T3 tox 2: NIH/3T3 (mouse) viability loss; 5,600 tested, 56% active; NIH/3T3 viability, CellTiter-Glo ATP luminescence, 90 h; shares compounds with T cruzi growth-1; AID 651744; inhibition, % at 24.9 µM;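 active = mean loss of cell viability signal at or above a set limit, and enough replicates individually reaching it; inconclusive = meets only the mean limit or only the replicate share; inactive = meets neither condition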
A number is an active result; i = inactive; ? = inconclusive; nt = not tested or not shown. Sampled rows, rich in hits. Any-hit rate of the full collection: about 6.8%.

SMILES | T cruzi growth-1 | C diff growth | Pf Dd2 growth | T cruzi growth-2 | T cruzi growth-3 | NIH3T3 tox | NIH3T3 tox 2
O=C(CN1CCOCC1)N1CCCCN2[C@@H](CO)[C@@H](c3ccc(/C=C/c4ccccc4)cc3)[C@@H]2C1 | 105.0 | i | i | 105.5 | i | i | 105.3
C[C@H](CO)N1C[C@H](C)[C@@H](CN(C)C(=O)CCC(F)(F)F)OCCCC[C@H](C)Oc2ccc(NC(=O)Cc3ccccc3)cc2C1=O | i | i | nt | nt | nt | nt | nt
CCCC(=O)Nc1ccc2c(c1)C(=O)N(C)[C@@H]1CC[C@@H](CC(=O)NCCc3ccncc3)O[C@@H]1CO2 | i | i | i | nt | nt | nt | nt
Cc1noc(C)c1S(=O)(=O)Nc1ccc2c(c1)C(=O)N([C@@H](C)CO)C[C@H](C)[C@@H](CN(C)Cc1ccc(C(=O)Nc3ccccc3N)cc1)O2 | nt | i | i | nt | nt | nt | nt
C[C@H]1CCCCO[C@H](CN(C)Cc2ccccc2)[C@@H](C)CN([C@@H](C)CO)C(=O)c2cc(NS(=O)(=O)c3ccc(Cl)cc3)ccc2O1 | 109 | i | i | 101 | i | i | 104
COCC#Cc1ccc([C@@H]2[C@H]3CN(Cc4ccccc4F)CCCCN3[C@H]2CO)cc1 | i | i | i | nt | nt | nt | nt
CCc1cnc(N2[C@H](C#N)[C@H](c3ccc(C4=CCCCC4)cc3)[C@H]2CO)s1 | i | i | i | nt | nt | nt | nt
CN1C(=O)c2cc(NC(=O)NC3CCCC3)ccc2OC[C@H]2O[C@H](CC(=O)NCC3CC3)CC[C@H]21 | i | i | i | nt | nt | nt | nt
C[C@H]1CCCCO[C@H](CN(C)C(=O)CCC(F)(F)F)[C@@H](C)CN([C@@H](C)CO)C(=O)c2cc(NS(=O)(=O)c3ccc(Cl)cc3)ccc2O1 | i | i | i | nt | nt | nt | nt
C[C@@H]1CN([C@@H](C)CO)C(=O)c2cc(NS(=O)(=O)c3ccc(F)cc3)ccc2O[C@@H](C)CCCCO[C@H]1CN(C)C | i | i | i | nt | nt | nt | nt
COc1ccc2c3c([nH]c2c1)[C@H](CO)N(C)CC31CN(S(=O)(=O)c2cccc(F)c2)C1 | nt | i | i | nt | nt | nt | nt
C[C@H](CO)N1C[C@H](C)[C@H](CN(C)Cc2ccc(Oc3ccccc3)cc2)Oc2ccc(NC(=O)Cc3ccccc3)cc2C1=O | ? | nt | i | i | i | i | 102
C[C@@H]1CCCCO[C@@H](CN(C)CC2CCCCC2)[C@H](C)CN([C@H](C)CO)C(=O)c2cc(NC(=O)Nc3ccc(C(F)(F)F)cc3)ccc2O1 | ? | -104 | -81 | 106 | 116 | 118 | 105
C[C@@H]1CN([C@@H](C)CO)C(=O)c2c(c3ccccc3n2C)-c2ccccc2CO[C@@H]1CN(C)S(C)(=O)=O | i | nt | i | nt | nt | nt | nt
C[C@H](CO)N1C[C@H](C)[C@H](CN(C)CC2CCCCC2)OCCCC[C@H](C)Oc2ccc(NC(=O)c3ccccc3)cc2C1=O | i | i | i | nt | nt | nt | nt
Cc1noc(C)c1S(=O)(=O)N(C)C[C@H]1OCCCC[C@@H](C)Oc2ccc(NC(=O)Nc3ccc(C(F)(F)F)cc3)cc2C(=O)N([C@@H](C)CO)C[C@@H]1C | 99 | i | -94 | 106 | 116 | i | 35
COc1cccc(-c2ccc3n(c2=O)C[C@@H]2[C@@H](CO)[C@H](C(=O)NC4CCCC4)N[C@H]32)c1 | i | i | i | nt | nt | nt | nt
CCNC(=O)C[C@@H]1CC[C@@H]2[C@H](COC[C@H](O)CN2C(=O)Nc2ccc(Cl)c(Cl)c2)O1 | i | nt | i | nt | nt | nt | nt
N#C[C@H]1[C@H](c2ccc(C#Cc3ccccc3F)cc2)[C@H](CO)N1C(=O)C1CC1 | i | i | i | nt | nt | nt | nt
C[C@@H]1CN([C@H](C)CO)C(=O)c2cc(NC(=O)Nc3ccc(C(F)(F)F)cc3)ccc2O[C@@H](C)CCCCO[C@H]1CN(C)S(=O)(=O)c1ccccc1 | 98 | i | i | 102 | 109 | i | i
CC(C)CC#Cc1ccc2c(c1)O[C@@H](CN(C)C(=O)C1CC1)[C@H](C)CN([C@@H](C)CO)S2(=O)=O | 104.2 | nt | i | 103.8 | i | i | 54.9
CO[C@H]1CN(C)C(=O)c2ccc(NC(=O)Nc3cc(F)ccc3F)cc2OC[C@H](C)NC[C@@H]1C | nt | i | i | nt | nt | nt | nt
COc1cccc(-c2ccc([C@@H]3[C@H](CO)N4C(=O)CN(C(=O)C5CCC5)C[C@@H]34)cc2)c1 | nt | i | i | nt | nt | nt | nt
CCCN(C)C[C@@H]1Oc2ncc(C#Cc3ccc(F)cc3)cc2C(=O)N([C@H](C)CO)C[C@@H]1C | i | i | i | nt | nt | nt | nt
CN1[C@H](C(=O)NC2CCCCC2)[C@@H](CO)[C@@H]2Cn3c(ccc(-c4cccc(F)c4)c3=O)[C@@H]21 | ? | i | i | i | i | i | i
SMILES | T cruzi growth-1 | C diff growth | Pf Dd2 growth | T cruzi growth-2 | T cruzi growth-3 | NIH3T3 tox | NIH3T3 tox 2
C[C@@H]1CN([C@@H](C)CO)C(=O)c2cc(C3=CCCCC3)cnc2O[C@@H]1CN(C)Cc1ccccc1 | ? | i | i | 100 | i | i | 48
C[C@@H]1CN([C@@H](C)CO)C(=O)c2cccc(NC(=O)Nc3ccc(F)cc3)c2O[C@H]1CN(C)Cc1ccc(Cl)c(Cl)c1 | i | nt | i | nt | nt | nt | nt
CN1c2ccc(C#Cc3cccnc3)cc2[C@H]2[C@H](CCN2C(=O)c2cccnc2)[C@H]1CO | i | i | i | nt | nt | nt | nt
COc1ccccc1-c1cnc2c(c1)C(=O)N([C@H](C)CO)C[C@H](C)[C@@H](CN(C)Cc1cccc(F)c1)O2 | ? | i | i | 102 | i | i | 42
CC(C)NC(=O)N[C@@H]1CC[C@@H](CC(=O)NCc2ccc(Oc3ccccc3)cc2)O[C@H]1CO | i | nt | i | nt | nt | nt | nt
C[C@@H]1CCCCO[C@H](CN(C)Cc2ccc(C(F)(F)F)cc2)[C@@H](C)CN([C@H](C)CO)C(=O)c2cc(N(C)C)ccc2O1 | ? | i | i | 112 | i | i | ?
N#C[C@@H]1[C@H](c2ccc(-c3ccc(F)cc3)cc2)[C@H](CO)N1c1nc(-c2ccccc2)cs1 | 101 | i | i | i | i | i | i
O=C(c1ccc(F)cc1)N1CC[C@@H]2[C@H]1c1cc(C3=CCCCC3)ccc1N[C@@H]2CO | i | i | i | nt | nt | nt | nt
C[C@@H]1CCCCO[C@H](CN(C)C(=O)C2CCCCC2)[C@@H](C)CN([C@H](C)CO)C(=O)c2cc(NC(=O)Nc3ccc(F)cc3)ccc2O1 | i | i | i | nt | nt | nt | nt
O=C(C[C@@H]1CC[C@@H](NC(=O)c2cccc(F)c2)[C@H](CO)O1)NCCN1CCCC1 | i | nt | i | nt | nt | nt | nt
COc1ccc(NC(=O)Nc2ccc3c(c2)C(=O)N([C@H](C)CO)C[C@H](C)[C@@H](CN(C)Cc2ccc(C(F)(F)F)cc2)OCCCC[C@H](C)O3)cc1 | i | i | i | nt | nt | nt | nt
COc1ccc(-c2ccccc2[C@H]2[C@@H](CO)N(C(=O)NC(C)C)[C@H]2C#N)cc1 | nt | i | i | nt | nt | nt | nt
Cc1ccc(S(=O)(=O)N(C)C[C@@H]2OCCCC[C@@H](C)Oc3ccc(NS(=O)(=O)c4ccc(Cl)cc4)cc3C(=O)N([C@H](C)CO)C[C@@H]2C)cc1 | i | i | i | nt | nt | nt | nt
C/C=C/c1ccc([C@H]2[C@@H](C#N)N(c3nc(CC)cs3)[C@@H]2CO)cc1 | ? | i | i | 101 | i | i | i

High-throughput results as filed in PubChem BioAssay.
